{
  "source": "PubChem BioAssay (NCATS)",
  "note": "Records with an inconclusive call do not appear. Values without a mark were called inactive. The source made the active and inactive calls. The call rests on the fitted dose curve; in most records, active means well fitted inhibition curve with a large enough effect; inconclusive means small, poorly fitted or top-dose-only effect; inactive means no such curve, though single readings can be large or run the other way. On the % scale 0 is the no-effect control and ±100 the full control effect.",
  "data": [
    {"system": "Zika virus NS2B-NS3 protease (linked construct)", "experiment": "Primary screen NINDS Rhodamine qHTS for Zika virus inhibitors (AID 1347160); further: nearly all actives have a fitted effect of over 55% in size", "conditions": "purified NS2B-NS3 protease, Rhodamine110 substrate fluorescence; series mostly up to 33.1 µM; activity change, negative = inhibition: at the top concentration", "summary_of_the_method": "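Rhodamine110-peptide cleavage (1.5 µM substrate) by 25 nM linked NS2B-NS3 enzyme at pH 8.0 (Tris, Tween 20), after 15 min RT preincubation with compounds; 15-min fluorescence change normalized to controls and Hill-fitted.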", "values": [
      {"smiles": "O=C(O)c1cccc(C(=O)CCC2OC(n3cnc4c(=O)[nH]cnc43)C(O)C2O)c1", "note": "(stereo not given)", "activity change, negative = inhibition": "22.1%"},
      {"smiles": "C[C@@H]1C[C@@H](O)[C@@]23CO[C@]2(CO)CCC[C@@H]3[C@@]12C[C@@H](c1ccoc1)OC2=O", "activity change, negative = inhibition": "13%"},
      {"smiles": "C=CC(C)(O)C1CC2C3(C)CCCC(C)(C)C3C(O)C(O)C2(C)O1", "note": "(stereo not given)", "outcome": "inactive [at 33.1 µM]"},
      {"smiles": "CC(=O)O[C@H]1[C@H](OC(=O)C(C)C)[C@]2(C)OC3(CC[C@]2(C)[C@H]2CCC[C@]4(CO4)[C@]12C)COC(=O)C3", "note": "(stereo not given in full)", "activity change, negative = inhibition": "12.7%"},
      {"smiles": "C/C=C1/C[N+](C)([O-])C2Cc3c([nH]c4ccccc34)C(=O)CC1C2C(=O)OC", "note": "(stereo not given)", "activity change, negative = inhibition": "12.3%"},
      {"smiles": "CC12CC34CC(O)C5C(CO)(CO)CC(=O)CC5(C)C3CC1C2C4", "note": "(stereo not given)", "activity change, negative = inhibition": "-6.37%"},
      {"smiles": "CCC1OC(=O)C(C)CC(C)C(=O)/C(C)=C/C(C)C(=O)/C=C/C1(C)O", "note": "(stereo not given)", "activity change, negative = inhibition": "14.8%"},
      {"smiles": "O=C(O)c1cc(C(F)(F)F)ccc1N1CC[C@H](OCc2ccccn2)C1", "activity change, negative = inhibition": "79.8% [at 57.1 µM]"},
      {"smiles": "C=C(CCO)C(=O)OCC1OCC(OC(=O)C(=C)CCO[C@@H]2O[C@H](CO)[C@@H](O)[C@H](O)[C@H]2O)C(O)C1O", "note": "(stereo not given in full)", "activity change, negative = inhibition": "-3.9%"},
      {"smiles": "CC(=O)OC(C)C(C)(O)C(=O)O[C@@H]1CC[C@]2(C)CC(=O)C(=C(C)C)C[C@H]2[C@]1(C)OC(C)=O", "note": "(stereo not given in full)", "activity change, negative = inhibition": "-15.4%"},
      {"smiles": "CC(=O)c1ccc(O[C@@H]2O[C@H](CO[C@@H]3OC[C@@H](O)[C@H](O)[C@H]3O)[C@@H](O)[C@H](O)[C@H]2O)cc1", "activity change, negative = inhibition": "-2.05%"},
      {"smiles": "CC1(C)CC[C@]2(C(=O)O[C@@H]3O[C@H](CO)[C@@H](O)[C@H](O)[C@H]3O)CC[C@]3(C)C(=CCC4[C@@]5(C)CC[C@H](OC6OC(C(=O)O)C(OC7OC(CO)C(O)C(O)C7O)C(O)C6O)C(C)(C)C5CC[C@]43C)C2C1", "note": "(stereo not given in full)", "activity change, negative = inhibition": "-11.3% [at 15.1 µM]"},
      {"smiles": "Cc1c(C)c(NCC(=O)N(C)C2CCN(Cc3ccc(C(N)=O)cc3)CC2)c(C)c(C)c1N", "activity change, negative = inhibition": "18.2% [at 57.1 µM]"},
      {"smiles": "Cc1cc(Cn2cnc3c2CC(C(=O)O)N(C(=O)C(c2ccccc2)c2ccccc2)C3)ccc1N(C)C", "note": "(stereo not given)", "activity change, negative = inhibition": "31.2% [at 57.1 µM]"},
      {"smiles": "COC(=O)C1C(c2ccc(O)cc2)C(C(=O)O)C1c1ccc(O)cc1", "note": "(stereo not given)", "activity change, negative = inhibition": "17.1%"},
      {"smiles": "C/C=C(/C)C(=O)O[C@H]1C[C@]2(C)O[C@@H]2[C@@H](OC(C)=O)[C@@]2(C)CC[C@@](O)(C(C)C)[C@H]12", "activity change, negative = inhibition": "23.9%"},
      {"smiles": "O=C(OCC1OC(Oc2ccc(O)cc2COC(=O)C2(O)C(O)CCC(=O)C2OC(=O)C2C=CCC2)C(OC(=O)C2C=CCC2)C(O)C1O)C1C=CCC1", "note": "(stereo not given)", "activity change, negative = inhibition": "-17.7% [at 15.1 µM]"},
      {"smiles": "CC[C@H]1OC(=O)[C@H](C)[C@@H](O[C@H]2C[C@@](C)(OC)[C@@H](O)[C@H](C)O2)C(C)[C@@H](O[C@@H]2O[C@H](C)C[C@H](N(C)C)[C@H]2O)[C@](C)(O)C[C@@H](C)CN(C)[C@H](C)[C@@H](O)[C@]1(C)O", "note": "(stereo not given in full)", "outcome": "inactive"},
      {"smiles": "CC(C)=CCc1c(O)cc2oc3cc(C)cc(O)c3c2c1C", "outcome": "inactive"},
      {"smiles": "CC1(C)C2CC[C@@]34CC(CC[C@H]3[C@]2(C)CC[C@@H]1O[C@@H]1O[C@H](CO)[C@@H](O)[C@H](O)[C@H]1O)[C@](C)(O)C4", "note": "(stereo not given in full)", "activity change, negative = inhibition": "1.03%"},
      {"smiles": "COc1cc(O[C@@H]2O[C@H](CO[C@H]3OC[C@](O)(CO)[C@H]3O)[C@@H](O)[C@H](O)[C@H]2O)cc(OC)c1O", "outcome": "inactive [at 33.1 µM]"},
      {"smiles": "Cc1nc2cc(-c3cc(F)cc(C#N)c3)ccc2s1", "outcome": "inactive"},
      {"smiles": "CC(=O)O[C@@H]1C(=O)C(C)=C(CCC(C)CC(=O)O)[C@@]2(C)CCCC(C)(C)C12", "note": "(stereo not given in full)", "outcome": "inactive [at 33.1 µM]"},
      {"smiles": "COc1cc(C2OCC3(O)C(c4ccc(O[C@@H]5O[C@H](CO)[C@@H](O)[C@H](O)[C@H]5O)c(OC)c4)OCC23O)ccc1O", "note": "(stereo not given in full)", "activity change, negative = inhibition": "-2.78%"},
      {"smiles": "CC1CCC23COC(=O)C2=CC(O)CC3C1(C)CCc1ccoc1", "note": "(stereo not given)", "activity change, negative = inhibition": "-7.34%"},
      {"smiles": "C/C=C(\\C)C(=O)OC[C@H]1O[C@@H](O[C@H]2[C@@H](O[C@H]3O[C@H](CO)[C@@H](O)[C@H](O)[C@H]3O[C@@H]3O[C@H](CO)[C@@H](O)[C@H](O)[C@H]3O)O[C@H](COC(=O)/C(C)=C/C)[C@@H](O)[C@@H]2O)[C@H](O)[C@@H](O)[C@@H]1O", "activity change, negative = inhibition": "5.37% [at 15.1 µM]"},
      {"smiles": "FC(F)(F)c1nnc2c(Sc3ccccc3)nc3ccc(Cl)cc3n12", "activity change, negative = inhibition": "7.66% [at 57.1 µM]"},
      {"smiles": "COC(=O)C1=C[C@@H](O)[C@@H](O)[C@H](O[C@@H]2O[C@H](CO)[C@@H](O)[C@H](O)[C@H]2OC(=O)/C=C/c2ccccc2)C1", "activity change, negative = inhibition": "15.9%"},
      {"smiles": "O=C(O)c1ccncc1Nc1nn(CCN2CCC(F)(F)CC2)c2ccc(F)cc12", "activity change, negative = inhibition": "14.1% [at 57.1 µM]"},
      {"smiles": "CC(=O)N[C@H]1[C@H](O[C@H]2CC[C@]3(C)C4CC=C5[C@@H]6CC(C)(C)CC[C@]6(C(=O)O)[C@H](O)C[C@@]5(C)[C@]4(C)CC[C@H]3C2(C)C)O[C@H](CO)[C@@H](O)[C@@H]1O", "note": "(stereo not given in full)", "outcome": "inactive [at 15.1 µM]"}
    ]}
  ]
}
